This passage reports binding signal results from article PMC5700166.

Changes are numbered by the printed parent chain.

Experiment in all cases: protein-binding microarray (PBM); PBM: ~300 nM protein, 6 mM HEPES pH 7.8, 80 mM KCl, 0.5 mM EDTA, 0.5 mM EGTA, 6% glycerol, 35 ng/ul poly-dIdC, 1% milk, 1 h, room temperature; Ap Aiptasia and Nv Nematostella (sea anemones) / Co Capsaspora / Aq Amphimedon (sponge) / Dm Drosophila / Hu human; RHD is the Rel homology domain; high values mean tight binding
What all share (settings): dsDNA, one strand shown

The target in assay [1] is T1, GST-Ap-NF-kB RHD (Exaiptasia pallida (Aiptasia), UniProt A0A913YAJ5 2-422).
T1 sequence: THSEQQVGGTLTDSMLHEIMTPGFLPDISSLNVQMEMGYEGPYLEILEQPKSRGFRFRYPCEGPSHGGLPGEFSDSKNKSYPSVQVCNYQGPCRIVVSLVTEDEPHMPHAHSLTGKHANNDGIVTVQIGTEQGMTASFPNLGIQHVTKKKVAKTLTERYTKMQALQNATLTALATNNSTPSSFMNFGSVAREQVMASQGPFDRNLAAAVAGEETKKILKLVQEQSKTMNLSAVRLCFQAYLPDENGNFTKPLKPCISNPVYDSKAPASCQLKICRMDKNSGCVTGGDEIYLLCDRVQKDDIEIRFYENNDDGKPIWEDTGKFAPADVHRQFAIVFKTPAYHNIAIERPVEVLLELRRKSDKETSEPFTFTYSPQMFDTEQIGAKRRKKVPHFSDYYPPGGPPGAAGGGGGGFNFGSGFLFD

In assay [2] the target is T2, GST-Nv-NF-kB (Cys allele) (Nematostella vectensis, UniProt E5G601 2-411).
T2 sequence: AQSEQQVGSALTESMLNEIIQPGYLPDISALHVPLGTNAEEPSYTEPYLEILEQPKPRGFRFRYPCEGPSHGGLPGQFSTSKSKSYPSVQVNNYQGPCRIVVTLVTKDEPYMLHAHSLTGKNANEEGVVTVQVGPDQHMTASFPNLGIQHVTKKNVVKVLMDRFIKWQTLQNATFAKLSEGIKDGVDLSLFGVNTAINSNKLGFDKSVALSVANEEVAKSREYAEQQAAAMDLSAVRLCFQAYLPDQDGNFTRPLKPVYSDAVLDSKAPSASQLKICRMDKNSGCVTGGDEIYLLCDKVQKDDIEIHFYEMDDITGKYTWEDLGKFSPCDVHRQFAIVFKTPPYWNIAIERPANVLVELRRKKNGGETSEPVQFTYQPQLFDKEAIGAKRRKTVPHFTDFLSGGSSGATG

Assay [3] addresses T3, GST-Nv-NF-kB (Ser allele) (Nematostella vectensis, UniProt A7UNT2 2-411).
T3 sequence: T2 sequence with Q21R, C66S, S207N, E215Q, V217A, E225K, A268E, D399E

Assay [4] addresses T4, GST-Co-NF-kB (Capsaspora owczarzaki, UniProt F1ARL5 200-546).
T4 sequence: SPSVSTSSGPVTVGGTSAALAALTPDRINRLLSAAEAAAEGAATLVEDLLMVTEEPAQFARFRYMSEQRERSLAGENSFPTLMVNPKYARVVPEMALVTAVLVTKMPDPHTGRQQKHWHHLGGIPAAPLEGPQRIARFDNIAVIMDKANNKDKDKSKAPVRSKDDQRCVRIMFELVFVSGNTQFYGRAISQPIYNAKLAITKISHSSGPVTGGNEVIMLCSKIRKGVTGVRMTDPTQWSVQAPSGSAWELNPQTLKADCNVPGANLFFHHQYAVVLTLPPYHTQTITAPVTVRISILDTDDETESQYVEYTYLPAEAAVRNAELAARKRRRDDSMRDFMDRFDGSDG

Assay [5] addresses T5, GST-Dm-Relish (Drosophila melanogaster, UniProt Q94527 99-473).
T5 sequence: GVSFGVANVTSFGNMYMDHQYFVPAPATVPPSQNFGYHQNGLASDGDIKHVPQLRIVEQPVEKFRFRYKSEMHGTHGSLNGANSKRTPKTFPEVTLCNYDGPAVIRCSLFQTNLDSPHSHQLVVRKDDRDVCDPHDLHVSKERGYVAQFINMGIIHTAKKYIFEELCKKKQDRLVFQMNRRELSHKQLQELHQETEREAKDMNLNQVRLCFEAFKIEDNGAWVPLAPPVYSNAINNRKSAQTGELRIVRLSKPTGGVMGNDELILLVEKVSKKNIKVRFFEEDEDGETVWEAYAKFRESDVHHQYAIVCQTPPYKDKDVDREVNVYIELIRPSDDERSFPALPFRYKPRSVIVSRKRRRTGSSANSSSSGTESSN

The target in assay [6] is T6, GST-Aq-NF-kB (Amphimedon queenslandica, UniProt A9Y5G7 2-389).
T6 sequence: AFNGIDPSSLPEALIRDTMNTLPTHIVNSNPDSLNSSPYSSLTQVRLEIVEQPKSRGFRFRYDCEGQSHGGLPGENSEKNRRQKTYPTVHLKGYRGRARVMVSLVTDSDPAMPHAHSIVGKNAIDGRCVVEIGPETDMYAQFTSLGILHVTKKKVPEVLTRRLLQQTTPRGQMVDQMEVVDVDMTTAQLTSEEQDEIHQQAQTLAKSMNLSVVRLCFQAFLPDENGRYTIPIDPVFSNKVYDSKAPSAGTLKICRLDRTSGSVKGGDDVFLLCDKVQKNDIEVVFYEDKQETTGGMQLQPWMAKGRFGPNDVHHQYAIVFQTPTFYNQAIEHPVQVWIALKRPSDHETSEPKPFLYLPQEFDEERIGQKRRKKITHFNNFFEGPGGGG

For assay [7], the target named is GST-Hu-p50 (Homo sapiens, UniProt P19838 7-356).
Chain of GST-Hu-p50 (P19838 7-356): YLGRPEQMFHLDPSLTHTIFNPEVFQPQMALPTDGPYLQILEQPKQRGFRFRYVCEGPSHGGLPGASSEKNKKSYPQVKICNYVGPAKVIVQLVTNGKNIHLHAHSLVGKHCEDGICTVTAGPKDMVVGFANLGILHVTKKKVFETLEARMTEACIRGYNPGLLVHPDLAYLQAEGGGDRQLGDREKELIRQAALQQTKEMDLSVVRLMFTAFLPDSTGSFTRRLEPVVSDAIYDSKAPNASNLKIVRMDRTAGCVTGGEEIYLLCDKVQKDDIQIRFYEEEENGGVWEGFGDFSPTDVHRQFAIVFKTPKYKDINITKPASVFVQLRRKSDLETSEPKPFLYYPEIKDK

Consider “CCGATTAACATCAAAAATCCCCATGATGTTAATCGGGTCTTGATTCGCTTGACGCTGCTG”, for which the binding signal in assay [1] was 9.63 z-score; in assay [2], 10.8 z-score; in assay [3] it was 11.4 z-score; in assay [4], 5.31 z-score; in assay [5], 9.64 z-score; in assay [6], 7.92 z-score. In assay [7], this sequence returned a binding signal of 7.94 z-score.
Consider “CCGATTAACATCAATTTTTCCCCTGATGTTAATCGGGTCTTGATTCGCTTGACGCTGCTG”, for which the binding signal in assay [1] was 7 z-score; in assay [2], 8.62 z-score; in assay [3], 11.5 z-score; in assay [4] it was 11.2 z-score; in assay [5], 5.15 z-score; in assay [6] it was 5.96 z-score. Also, the binding signal in assay [7] came to 6.59 z-score.
As to “CCGATTAACATCAAAAATTACCCTGATGTTAATCGGGTCTTGATTCGCTTGACGCTGCTG”, the binding signal in assay [1] came to 4.2 z-score; in assay [2], 7.43 z-score; in assay [3] it was 7.03 z-score; in assay [4], 4.09 z-score; in assay [5], 6.42 z-score; in assay [6], 6.93 z-score. For the same sequence, the binding signal in assay [7] turned out to be 5.22 z-score.
On to “CCGATTAACATCACGGGGATTCCTGATGTTAATCGGGTCTTGATTCGCTTGACGCTGCTG”, for which the binding signal in assay [1] is 9.77 z-score; in assay [2] it was 9.58 z-score; in assay [3], 8.87 z-score; in assay [4], 4.28 z-score; in assay [5] it was 10.6 z-score; in assay [6], 7.41 z-score. The sequence further displayed a binding signal in assay [7] of 6.46 z-score.
For “CCGATTAACATCAAATTCCCGCCTGATGTTAATCGGGTCTTGATTCGCTTGACGCTGCTG”, the binding signal came out at 3.27 z-score in assay [1]; 4.23 z-score in assay [2]; 4.63 z-score in assay [3]; 3.86 z-score in assay [4]; 3.49 z-score in assay [5]; 3.39 z-score in assay [6]. This sequence yielded a binding signal in assay [7] of 3.12 z-score.
Take “CCGATTAACATCAAACACCCCCTTGATGTTAATCGGGTCTTGATTCGCTTGACGCTGCTG”: the binding signal was determined as 4.95 z-score in assay [1]; 5.25 z-score in assay [2]; 5.61 z-score in assay [3]; 3.04 z-score in assay [4]; 5.63 z-score in assay [5]; 6.03 z-score in assay [6]. The binding signal in assay [7] was found to be 5.5 z-score.
As for “CCGATTAACATCAGGGAAAAGTATGATGTTAATCGGGTCTTGATTCGCTTGACGCTGCTG”, the binding signal came out at 3.35 z-score in assay [1]; 4.5 z-score in assay [2]; 6.25 z-score in assay [3]; 4.73 z-score in assay [4]; 1.56 z-score in assay [5]; 3.86 z-score in assay [6]. In addition, the binding signal in assay [7] came out at 2.97 z-score.
As for “CCGATTAACATCAAAAAATACCCTGATGTTAATCGGGTCTTGATTCGCTTGACGCTGCTG”, the binding signal in assay [1] was 6.17 z-score; in assay [2], 9.78 z-score; in assay [3] it was 8.7 z-score; in assay [4], 3.1 z-score; in assay [5], 8.93 z-score; in assay [6], 8.03 z-score. The binding signal in assay [7] turned out to be 6.73 z-score.
“CCGATTAACATCATATGGGAAAATGATGTTAATCGGGTCTTGATTCGCTTGACGCTGCTG”: the binding signal in assay [1] was found to be 1.55 z-score; in assay [2], 3.76 z-score; in assay [3], 4.82 z-score; in assay [4], 3.09 z-score; in assay [5] it was 1.12 z-score; in assay [6], 2.17 z-score. In assay [7], this sequence came in with a binding signal of 2.72 z-score.
Consider “CCGATTAACATCAGGAACTTCCCTGATGTTAATCGGGTCTTGATTCGCTTGACGCTGCTG”, for which the binding signal was 4.62 z-score in assay [1]; 5.28 z-score in assay [2]; 3.16 z-score in assay [3]; 1.73 z-score in assay [4]; 4.4 z-score in assay [5]; 7.58 z-score in assay [6]. Moreover, the binding signal in assay [7] is 3.6 z-score.
“CCGATTAACATCATAAATCCCCATGATGTTAATCGGGTCTTGATTCGCTTGACGCTGCTG”: the binding signal in assay [1] stood at 6.78 z-score; in assay [2], 7.56 z-score; in assay [3], 9.37 z-score; in assay [4] it was 3.91 z-score; in assay [5], 7.13 z-score; in assay [6], 5.14 z-score. This sequence came in with a binding signal in assay [7] of 7.11 z-score.
Regarding “CCGATTAACATCACGGGAATACCTGATGTTAATCGGGTCTTGATTCGCTTGACGCTGCTG”, the binding signal in assay [1] was 4.13 z-score; in assay [2] it was 3.29 z-score; in assay [3], 2.87 z-score; in assay [4] it was 3.47 z-score; in assay [5], 6.3 z-score; in assay [6] it was 5.81 z-score. The binding signal in assay [7] came to 1.75 z-score.
